This is part of a sample that, as a whole, favours compounds with a hit. Of some 83,000 tested, about 20% had one in any assay.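 Each cell line was grown in a 96-well plate and treated with one concentration of compound for 48 hours. Values below 10 were considered active.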 Values without a mark were called inactive. Activity calls are given as the source filed them.
Columns and labels:
Experiment in all cases: NCI-60 one-dose screen, 48 h (100 = growth as untreated, 0 = no growth, -100 = all killed)
Conditions in all cases: 10 µM unless noted
[1] = tested on: HCT-15 colon
[2] = tested on: HT29 colon
[3] = tested on: SNB-75 CNS
[4] = tested on: SNB-19 CNS
[5] = tested on: U251 CNS
[6] = tested on: PC-3 prostate
[7] = tested on: SK-MEL-5 melanoma
[8] = tested on: UACC-62 melanoma
[9] = tested on: LOX IMVI melanoma
[10] = tested on: SK-MEL-28 melanoma
[11] = tested on: SK-MEL-2 melanoma
[12] = tested on: EKVX NSCLC
[13] = tested on: SN12C renal
[14] = tested on: UO-31 renal
[15] = tested on: TK-10 renal
[16] = tested on: ACHN renal
[17] = tested on: CAKI-1 renal
[18] = tested on: A498 renal
[19] = tested on: CCRF-CEM leukemia
[20] = tested on: MOLT-4 leukemia

SMILES | growth [1] | growth [2] | growth [3] | growth [4] | growth [5] | growth [6] | growth [7] | growth [8] | growth [9] | growth [10] | growth [11] | growth [12] | growth [13] | growth [14] | growth [15] | growth [16] | growth [17] | growth [18] | growth [19] | growth [20]
Nc1cc(-c2ccc(Cl)cc2)nn1-c1nnc(/C=C/c2ccco2)c(=O)[nH]1 | 38.1% | 44.2% | 67.3% | 57.8% | 50.6% | 52.6% | 46% | 52.5% | 49.9% | 66.4% | 87.9% | 41.7% | 68.2% | 3.92% (active) | 51.2% | 29.4% | 1.03% (active) | 33.8% | 33.9% | 44.4%
C[C@@H]1NC(=O)[C@H](Cc2ccccc2)N(Cc2cccnc2)C1=O | 103% | 102% | 85.1% | 96.1% | 91.1% | 94.1% | 101% | 92.7% | 98.5% | 112% | 96.7% | 109% | 93.6% | 89% | 95% | 97.3% | 90.2% | 63.5% | 109% | 101%
C#Cc1cccc(NC(=O)C2CCCCN2C(=O)CCl)c1 (stereo not given) | -54.7% [8.25 µM] (active) | -52.5% [8.25 µM] (active) | -5.47% [8.25 µM] (active) | 20.1% [8.25 µM] | -62.2% [8.25 µM] (active) | -7.93% [8.25 µM] (active) | -81.7% [8.25 µM] (active) | -84.8% [8.25 µM] (active) | -74.6% [8.25 µM] (active) | 2% [8.25 µM] (active) | -51.7% [8.25 µM] (active) | 19.6% [8.25 µM] | -92.3% [8.25 µM] (active) | -97.3% [8.25 µM] (active) | 9.36% [8.25 µM] (active) | -97.3% [8.25 µM] (active) | -95.5% [8.25 µM] (active) | 58.5% [8.25 µM] | -11.9% [8.25 µM] (active) | -13.7% [8.25 µM] (active)
CCOC(=O)C1=C(c2ccccc2)N=C2N(c3ccccc3)N=C(C(C)=O)N2C1c1ccc(F)cc1 (stereo not given) | 90.8% | 109% | 89.4% | 95.4% | 103% | 89.4% | 97.6% | 89.5% | 102% | 105% | 112% | 97% | 94.3% | 84.3% | 104% | 96.7% | 91.8% | 70.4% | 95.9% | 101%
CC(C)(C)CC(C)(C)Nc1c(-c2c(O)c3ccccc3oc2=O)nc2sc3ccccc3n12 | 20% | 34.8% | 49.7% | 26.1% | 25.5% | 34.9% | 42% | 30.4% | 36.4% | 58.2% | 66.2% | 26.6% | 51% | 16% | 32.3% | 33.7% | 23.5% | 69.6% | 23.4% | 28.5%
Cc1ccc2c(c1)sc1nc(-c3c[nH]c4ccccc34)c(Nc3ccccc3)n12 | 105% | 104% | 89.8% | 94.9% | 106% | 90.4% | 113% | 89.4% | 96.3% | 110% | 109% | 101% | 102% | 77.3% | 114% | 100% | 79.8% | 109% | 107% | 98.7%
CC1SC(c2ccccc2O)N(NC(=O)CCC(=O)c2nc3ncccc3[nH]2)C1=O (stereo not given) | 103% | 105% | 83.8% | 101% | 97.3% | 92.3% | 95.1% | 99.4% | 84.8% | 113% | 95.8% | 85.7% | 101% | 66.9% | 103% | 97.4% | 80.3% | 90.6% | 116% | 123%
CSc1nc(-c2ccco2)c(C#N)c(=O)n1C | 98.1% | 113% | 89.3% | 93.7% | 103% | 94.4% | 101% | 99.5% | 97.2% | 109% | 94.3% | 98.4% | 110% | 112% | 104% | 100% | 89.2% | 103% | 88.7% | 95.1%
COc1ccc(CNc2ccc3nc(NC(=O)CN4CCCCCC4)sc3c2)cc1 | 70.9% | 60.6% | 131% | 96.1% | 85.4% | 65.8% | 67.8% | 73.8% | 78.5% | 101% | 85.4% | 80.1% | 87.3% | 80.6% | 117% | 89.8% | 85.2% | 90.3% | 58.6% | 61.1%
CN(C)CCn1c(=O)c2ccccc2n2nc3ccccc3c12 | 84.1% | 78.9% | 93.5% | 78.1% | 88.8% | 99.3% | 87.2% | 72.7% | 56.4% | 116% | 128% | 94.1% | 69.9% | 52.9% | 97.9% | 46.6% | 77.6% | 9.6% (active) | 81.8% | 29.9%
Oc1c(I)cc(I)cc1CN(Cc1ccccn1)Cc1ccccn1 | 21.3% | 25.5% | 30% | 22.3% | 7% (active) | 28% | -33.5% (active) | 3.88% (active) | 7.25% (active) | 28.5% | 21.6% | 13% | 27.3% | -19.2% (active) | 8.19% (active) | 10.4% | 0.0911% (active) | 22.3% | 9.21% (active) | 5.38% (active)
CCOC(=O)CC[C@H](NC(=O)c1ccc(N(C)Cc2cnc3nc(N)nc(N)c3n2)c2ccccc12)C(=O)OCC | 30% | 12.5% | 76% | 33.7% | 33% | 24.3% | 23.4% | 18.5% | 17.6% | 47.8% | 51.9% | 75.2% | 35.6% | 20.9% | 43.8% | 25% | 24.1% | 35.1% | 10.5% | 24.8%
O=c1c2ccccc2n(C[C@H]2CO2)c2ccccc12 | -16.8% (active) | 2.83% (active) | -29.4% (active) | 22.3% | -6.13% (active) | 19.2% | -80.8% (active) | -83.4% (active) | -54.3% (active) | 2.83% (active) | -64.5% (active) | 16.3% | 6.14% (active) | -27.5% (active) | 4.13% (active) | -26.6% (active) | -9.84% (active) | 96.1% | 6.9% (active) | 0.563% (active)
COc1ccc(C2[C@@H](c3ccccc3)C(=O)N2c2cc(OC)c(OC)c(OC)c2)cc1F (stereo not given in full) | 8.76% (active) | -19.2% (active) | 66.2% | 30.6% | 7.17% (active) | 23.8% | -15.6% (active) | 15.1% | 19% | 63.6% | 2.73% (active) | 34.7% | 32.6% | 38% | 43.7% | 34.2% | 30.8% | 2.92% (active) | 6.85% (active) | 5.7% (active)

Reference: PubChem BioAssay (NCI)
